Drawing on PubChem BioAssay AID488984 (The Scripps Research Institute Molecular Screening Center, 2010), this text covers inhibition for 13 molecules.

SMILES strings stand for the structures. Unmarked numbers belong to inactive results. Rule as the data show it: active = inhibition above about 55%; inactive = the rest.

This assay deals with SARS coronavirus 3C-like protease (3CLpro, nsp5). Put plainly: blockers of SARS 3CLpro activity – biochemical, fluorescence, set 2, late-stage follow-up (AID 488984). The conditions noted are these: recombinant 3CLpro, fluorogenic peptide cleavage; at 100 µM; hits give high values.
Usually inhibition stands for how much of the control response was suppressed. Consider `CC(C)(C)NC(=O)C(c1cccnc1)N(C(=O)Cc1cccc2ccccc12)c1ccc(OCF)cc1` (stereo not drawn), for which the inhibition was 3.12%.
For `CC(C)(C)NC(=O)C(c1cccnc1)N(C(=O)Cc1cccnc1)c1ccc(C(C)(C)C)cc1` (stereo not drawn) the value was 20.2%; for `CC(C)(C)NC(=O)C(c1ccsc1)N(C(=O)c1n[nH]c2ccccc12)c1ccc(F)cc1` (stereo not drawn), 15.3%; for `Cc1nccn1CC(=O)N(c1ccc(N)cc1)C(C(=O)NC(C)(C)C)c1ccsc1` (stereo not drawn), 6.79%.
Then `CC(C)(C)NC(=O)C(c1ccsc1)N(C(=O)Cc1cccc2ccccc12)c1ccc(F)cc1` (stereo not drawn), with 19.2%; and `CC(C)(C)NC(=O)C(c1ccsc1)N(C(=O)c1ccc(C#N)cc1)C1CC1` (stereo not drawn), with 11.2%.
`CC(C)(C)NC(=O)C(c1ccsc1)N(C(=O)c1n[nH]c2ccccc12)c1ccc(C(C)(C)C)cc1` (stereo not drawn): the inhibition is 17.9%.
For `CC(C)(C)NC(=O)C(c1cccnc1)N(C(=O)Cc1cccnc1)C1CC1` (stereo not drawn) the value was 7.01%.
On to `CC(C)(C)NC(=O)C(c1ccsc1)N(C(=O)Cn1cnc2ccccc21)c1ccc(N)cc1` (stereo not drawn), for which the inhibition was 12.6%.
`CC(C)(C)NC(=O)C(c1ccsc1)N(C(=O)c1ccco1)c1ccc(F)cc1` (stereo not drawn): the inhibition is 11.2%.
Turning to `CC(C)(C)NC(=O)C(c1cccnc1)N(C(=O)c1cccc2c1CCCC2)c1ccc(F)cc1` (stereo not drawn), the inhibition is 12%.
Consider `CC(C)(C)NC(=O)C(c1ccsc1)N(C(=O)Cn1cnc2ccccc21)c1ccc(C(C)(C)C)cc1` (stereo not drawn), for which the inhibition was 1.78%.
On to `CC(C)(C)NC(=O)C(c1cccnc1)N(C(=O)c1cccc2c1CCCC2)c1ccc(OCF)cc1` (stereo not drawn), for which the inhibition is 16%.
